# Data reported in PubChem BioAssay AID1159506 (National Center for Advancing Translational Sciences (NCATS), 2015).
# Over roughly 59,000 sequences, the read-out has its median near -0.00055; the lowest 2% begin near -2. This excerpt belongs to a sample that is enriched for the lowest values.
# Experiment: Identification of proteins required for the processing of the EWS-FLI1 nascent transcript;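 note: robust z of luciferase light less the median z of siRNAs with the same seed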
# Details: TC32 Ewing sarcoma NR0B1-luc vs CMV-luc (EWS-FLI1 target promoter against control promoter), 48 h; screened at 20 nM (by protocol)
# Procedure: Ewing sarcoma (ES) cells depend on the EWS-FLI1 fusion transcription factor for cell survival. Using an assay of EWS-FLI1 activity and genome-wide siRNA screening we have identified proteins required for the processing of the EWS-FLI1 nascent transcript. Parallel genome-wide siRNA-mediated RNAi screens were conducted in Ewing sarcoma TC32 cell lines expressing a luciferase (luc) reporter protein driven by either the promoter of the EWS-FLI1 target gene NR0B1 (TC32-NR0B1-luc) or the CMV promoter (TC32-CMV-luc). Luciferase activity was assessed 48 hours post siRNA-transfection.
# Twenty microl of serum-free media containing Lipofectamine RNAiMax (0.05 microl) was added to wells containing siRNA (0.8 pmol). Lipid and siRNA were allowed to complex for 45 min at ambient temperature before addition of 600 cells in RPMI-1640, 20% FBS to yield final transfection mixtures containing 20 nM siRNA in RPMI-1640, 10% FBS. Luciferase expression was measured using OneGlo (Promega, Madison, WI). The genome-wide screening campaign was conducted using Ambion's human genome library version 4.1 (Ambion, Austin TX). This library targets approximately 21000 human genes, three siRNAs per gene. Each siRNA is arrayed in an individual well of a 384-well plate. Parallel transfections were conducted in TC32-NR0B1-luc and TC32-CMV-luc cell lines and luciferase expression (OneGlo, Promega) was assayed 48 h later on a PerkinElmer Envision 2104 Multilabel plate reader (PerkinElmer, Waltham, MA). Qiagen's AllStars Negative control was incorporated on all screening plates for normalization (16 wells per plate). Qiagen, Germantown, MDsiGL4 was incorporated as a positive transfection control (16 wells per plate) on all plates. […] The raw luciferase data for the NR0B1- and CMV-luc screens were normalized and z-score-MAD transformed using standard methods (Chung et al., 2008). The miRNA-like seed sequence of every siRNA was determined and the median z-score for all siRNA sequences with the same seed sequence was calculated. This z-score was subtracted from the z-score associated with each siRNA with that seed sequence to generate a seed-adjusted z-score value (Z) that was used when the results for the three siRNAs corresponding to each gene were compared (Marine et al., 2012)
row,Sequence,seed-corrected z-score
1,UCAUGUUCAACCCAAACUC against ANKMY1,-4.15
2,UUACUGGGAAUAGCACUGC against ITGA5,0.318
3,UUGAUAUAAACUCUGACAC against PDE4D,0.567
4,UCCAGUUGUAUGUAAGGGC against ZDHHC6,-1.09
5,UAUUGUAGAUUGAACAGCC against NSMCE2,0.561
6,AUCGUAACAAGAAAGUUCC against RNF17,1.39
7,AACUCUUCACGUACUAGCC against PKD2,0.287
8,UUUCUGCACAGGAAUAUCG against CD37,-3.03
9,UCUGGGCGUAGACAACUGC against CNTFR,-2.12
10,UUCCAGCCCAUGAGAACCC against DKK2,0.436
11,AAAUGUACCAAUACGUAGU against TMEM107,-2.13
12,UGUUGUAGAAGGUAAACCC against CLRN3,-2.64
13,UACAUUGUGAGAUCCCUGG against C17orf78,-2.15
14,UGCAGUUUGACGGUGCCUC against TMEM204,-0.467
15,AACCAGUUAGAUUAUACGC against ATRNL1,-0.225
16,UUGCUUUCCACAACGAGAU against CHL1-AS2,-0.29
17,UAGAAUUUCUCGUACAACC against RALGPS1,0.75
18,UUGGGCAUAUGUUUGCUGC against TACO1,0.306
19,AAGGUUGAGAGAUGUAGCU against SPANXA1,1.05
20,UAUGCGCUUUGAGACUAGC against ZNF236,-0.344
21,UGGAGAGUAUGGGUAGUCG against CDC34,-1.87
22,AAGUUUUCCAACGUACUCU against IL4,0.239
23,AAAGUCAGCACUUCGAUCC against MCTP1,-2.38

row,Sequence,seed-corrected z-score
1,UAAGUUGCACUUUCCAUUC against ZNF266,-3.46
2,UUUCUUCACGUGGAUAGCC against GABRG2,0.574
3,UGACGGAUCAGUCUUAGCC against ATP5O,-0.31
4,UUCACUUUCAGAUCGGGAC against C18orf25,-1.35
5,AGGCUGAUGACUCCUAUCC against SSTR3,0.317
6,UCUAUGGGCAGUGGCAUCU against GOLGA2P10,-1.07
7,UUUGUGAUAGACUUCUUUC against CFAP126,1.14
8,UUCGAUCACCAUAUACUCC against KCNA3,0.36
9,UUCUUUUUCAAACAGCUCU against ISY1,-1.17
10,UAACUCGAAAGUGAACUUC against MYOZ3,0.0654
11,UAGCAUGUAACGUGUGACC against CNTNAP1,-0.734
12,UAAUGUACAUCUCUCGUCC against CNGA1,-2.2
13,UUUCUUAAUGGUGGUGCCC against SLC7A7,-0.929
14,AUAGUUAUUCUUGUCGGGC against HVCN1,-0.696
15,UUCCUGACGAGGUACACUG against GAS2L2,0.821
16,UUCCAGAAAAAGCCGCACG against PLD6,-0.608
17,UGUGUGAGCAUGAAGCGAG against SSNA1,0.0225
18,AUUGCUACUGAUAUAAGCC against DICER1,-0.452
19,UGACUAUUAAGAUAUGAAG against ZNF121,-2.14
20,UAACCUUCAACUCGCUGCC against NYNRIN,-1.01
21,UAAUGUCCCAAUCGUAUUG against UXS1,0.872
22,UGCUCUAUCUCUGUCAGGG against RORC,0.626
23,AACAGGACAAUUUUAGCAC against OR1L1,-2.6

row,Sequence,seed-corrected z-score
1,UGUCGUUUUUGUAUCCUUG against CAGE1,-1.32
2,UUCCUUCCAGCUGUAGGCC against CHRM1,-2.17
3,UUCUUGUACUGCACCAUCU against PHLDA1,2.51
4,GAUUUCUUCAGGUGCUCCU against PDLIM7,-0.372
5,UGGGAUCUAACUCCUUAGC against IFT172,-2.76
6,UUGGAGAUCAAUCCAGCCU against CBFB,0.537
7,UUUUAUUCGAAAUUCUGCA against ITGB1BP1,0.195
8,UAAAGUACUGUCGUCAAUG against STOX2,-2.26
9,UCACGGUCAUCAUCUAGGG against FOPNL,-2.56
10,UGUUAGCUCAGUCACGUAG against GBP7,0.141
11,UACUUUGCGACCAUUUAGG against PABPC3,-1.3
12,UGACUGUUGCUCCACUUCC against SH2D3A,-0.425
13,UUAAGUUGAUCUGUACUGC against FAM117B,-0.0872
14,ACAUAUACUGGUAACACUG against SH3GLB1,-0.404
15,UGAGUACCCAUGGUUGGAG against KY,-1.24
16,UUUACGUCCAAAGUAGCAC against SEC23B,-0.0983
17,UCAGCUAACAAAGAGUCGC against STAG3,0.617
18,UUUUCGGUAACUCUGCGUG against SPEN,-0.638
19,UUCCGAAUGGAAACUCUGG against BCL7C,0.615
20,UUGUGGUAGAUCUGGACGC against VASP,-2.15
21,UUUGAGUAGAGCAGCAUCC against SENP3,-2.41
22,UAUAGAUCAACAAAAAUAC against TRMT112,0.21
23,UGUUCAGUUGCUAAAAUGG against KLRC1,0.773

row,Sequence,seed-corrected z-score
1,UGAACUGCCUGGUCUGUCG against PDE6G,-0.214
2,UCGUACUUUAAAGAUGUCC against CR1,-0.43
3,UGGACUCCUACAUUACUGC against EFCAB13,0.0128
4,UUUUAGUCUACGAAGAUCC against ANKIB1,-0.435
5,UCAAUGUUCACCACACGGC against PLEKHH1,-2.41
6,UGCUUUUAGAAAGUCCAUG against HAUS1,-0.637
7,UUUAUCACCAGGUUAAGCC against GLUD1,-0.205
8,UUGACAGCAAUCACAGUGG against AWAT2,0.583
9,AUACAGAACAUAGUGGUUG against PSMD3,-1.41
10,UUUAUCCCGAAGGAGGUUC against CAB39L,-2.55
11,UUUGUAAGCUCUGUCAUCC against FAM13B,-0.0737
12,UACUGAAGUAGUUAGGAUC against INO80C,1.43
13,UCAUCCUCCAGGAUCAUGG against ZSCAN2,-0.868
14,UCCCAUUCCACUGCUACUG against RBMX,-2.45
15,UGCUGUUAGUUUGUGAUGC against LOC729254,0.247
16,UAAGAUUGGAGAGAUUGCC against SLC10A4,0.287
17,AGACAUAACACCUUCUUCA against RPL10A,-2.86
18,UAUACGUAAUGAAAGUUUC against SNX7,0.211
19,UUGAUAUUUGUGAAUCUCC against FERMT1,-0.474
20,UUGAAGUUUUCAAUUGUGC against CYSLTR2,-0.797
21,AAUGGUCUUGUGAAUGGUC against LSM12,-2.08
22,ACAGCGUACAGCAAACACG against TMEM54,-12
23,UAAUGCAUCUUCAAAAUUC against LOC730338,0.94

row,Sequence,seed-corrected z-score
1,UUGCUAUCCAUGUAUAGCC against SLITRK1,0.475
2,UUCUGCUUUGCAUAUCUCC against POU5F1,-2.72
3,UGGUCUAUAGUAUUCAUGC against YTHDF2,-0.0088
4,UCUCUGAAGAGUACAGGAG against PTOV1,0.398
5,ACUGUUCCCAACAAGGUCC against UBXN4,1.66
6,AAAGACUCCAUAUAGACGG against ROR1,-0.522
7,UUUGGAGCUUGGGAAUUGC against ARHGAP27,-0.993
8,AAUCUUAAAUUUUCCGAGC against RGS7,-0.282
9,UUCUUCAACCUUGAGGCGG against SNAPC5,0.755
10,UAUUGUCAAAUGAAGGUGG against TREML1,0.93
11,UUGGGCUUCUUCCUAAUGC against SLC16A3,-0.147
12,UUUGUUGGAACCCAAGAGC against BLID,-2.2
13,ACCUCCAAAAUUUCACUGC against ZSCAN10,0.616
14,UAUCUUAUUUCAUCGUUUC against PTGS1,-0.545
15,UGGAAUAUAAAACCCGUGC against FUNDC2P2,-0.0349
16,UUGGGUAUUGUUCUUGACU against SNRPD2,-2.58
17,UAUGCUGUCGGAUGAGUCC against ATF1,0.345
18,UCUAAUUCCAGGUAAAUUU against GOLT1B,0.519
19,UUGAAUAGGAAGAGUAUCC against OMA1,1.31
20,UAGGUGAUAUCUCUCCGCC against TGM4,-0.284
21,UUAUAAUCUACAUGCUUUC against MRPS18C,0.39
22,UUCUUUACAGCAUGAGGGC against CCL25,0.424
23,UCUCGUAUGAUAUAAUCUC against HCN1,0.749

row,Sequence,seed-corrected z-score
1,UAUAUGUCCGGGCGUGUUC against MAPK11,0.187
2,AAAGCUAACAUAUUGUAGU against MSGN1,-0.0625
3,UACUGAUUCACAAUGACCU against RNF208,-0.361
4,UUCCCAUUGAUACUCAUGG against LECT1,-0.035
5,UGAAAAGCGCUGCUUAACC against PRSS45,0.905
6,UAUGUAGCAAAUCACAGUA against TMEM39A,0.421
7,UAACAGCGAAUUCCAAGGC against ZBTB12,-2.07
8,AUCGCUAAGACGGUGAUCC against EIF4ENIF1,-0.0436
9,UCAUCAUCCAAAGAUGUAC against C20orf196,-1.47
10,UCAGGUAGCAGAGUACUGC against IL22RA1,-0.631
11,UCCAUAACCUGUUCUACGC against NFU1,0.244
12,UUUCUUAUCACCAUCAAAC against PGD,0.244
13,UCCUGGAGCACAUCAGUGC against ASPRV1,0.0418
14,UUUAUCGAAAGCAAAAUUG against MTPAP,0.577
15,UGUUCUUGAACUGUAGUAC against RNF40,0.119
16,AAAUGAUUUAUAUCCCUGG against ABCC6P1,-14.5
17,AUGGUAGCGGAAGAAAUUC against TMEM205,-2.26
18,UGAUGUCUACAAUAUCACC against RPL21P20,-2.36
